# Assay results from the supplement of paper PMC7866885, “A novel bicyclic 2,4-diaminopyrimidine inhibitor of Streptococcus suis dihydrofolate reductase” (PeerJ, 2021).
# ± gives the standard deviation.
# Tested on: Streptococcus suis HE06
# Assay: percent growth relative to DMSO control; higher = less growth inhibition
# Details: 10 µM; incubation time 18 h
# Protocol: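 CLSI broth microdilution: 5x10^4 CFU of Streptococcus suis (strain P1/7 or HE06) incubated with 10 µM Pathogen Box compound in cation-adjusted Mueller Hinton broth, 37 °C, 5% CO2, 18 h. Growth read as OD600 and expressed as percent of the DMSO-treated control (100%); mean ± SD of three independent experiments.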
row,SMILES,percent growth [%]
1,NCC(=O)N1CCn2c(nc(-c3ccccc3)c2Nc2ccc3c(c2)OCO3)C1,97.6 ± 33
2,CC(C)(C)OC(=O)N1CCC(Cn2nc(-c3cnc4ccccc4c3)c3c(N)ncnc32)CC1,88.2 ± 27
3,Cc1cc(C)cc(COc2ccc3c(C)c(CCC(=O)O)c(=O)oc3c2C)c1,39.9 ± 40
4,COC(=O)c1cccc2oc(-c3cccc(OC)c3NC(=O)c3cc(-c4ccccc4)on3)nc12,102 ± 25
5,Cc1cc(OCC(=O)NCc2ccccc2)c2cc(Br)ccc2n1,94.8 ± 9.9
6,CN1CCCC1CCO[C@](C)(c1ccccc1)c1ccc(Cl)cc1 (some centres not stated),86.3 ± 9.2
7,CN1CCC(c2cc(-c3ccncc3)c(-c3ccc(F)cc3)[nH]2)CC1,101 ± 13
8,CC(C)N=c1cc2n(-c3ccc(Cl)cc3)c3ccccc3nc-2cc1Nc1ccc(Cl)cc1,29.6 ± 51
9,CCCc1ccc(S(=O)(=O)Nc2ccc(CN3CCN(CC4CC4)CC3)cc2)cc1,88 ± 15
10,FC(F)(F)c1cc(NCCc2ccccc2)nc(-c2ccccn2)n1,1.92 ± 3.3
11,COc1cc(C2=NCCN2)ccc1-c1cn(-c2cccc(C3=NCCN3)c2)nn1,82.9 ± 23
12,Cc1cc(NC(=O)c2ccc(S(=O)(=O)N(Cc3ccccc3)C(C)C)cc2)no1,105 ± 27
13,CCCNC(=O)N1CCC2(CC1)CC(=O)c1cc(C)ccc1O2,87.9 ± 23
14,COc1ccc(Cn2cnc3c(-c4ccco4)nc(Cl)nc32)cc1,88.5 ± 13
15,CCOc1ccccc1NC(C)C(=O)Nc1cc(C(F)(F)F)ccc1N1CCOCC1 (configuration not stated),115 ± 20
16,CC(C)(C)OC(=O)N1CCN(c2nccc(-c3ccc(-c4ccc(Cl)cc4)s3)n2)CC1,88.2 ± 12
17,CC(C)(C)CN1C(=O)C(c2ccccc2)(c2ccccc2)N=C1N,46.1 ± 39
